{"source": "PubChem BioAssay (NCI)", "note": "Values joined by “and” are separate entries in the source; they are usually repeats but may differ in a detail not shown here. Equal values may be shown once. Compounds without any hit were thinned out: in the full panel of roughly 83,000, 20% have a hit.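 Values shown are percent growth following 48 h exposure of cells in 96-well plates to a single concentration of compound; below 10 was considered active.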 Active and inactive are the calls of the source."}
{"tested_on": "SNB-75 CNS", "test": "NCI-60 one-dose screen, 48 h (100 = growth as untreated, 0 = no growth, -100 = all killed)", "conditions": "10 µM", "protocol": "(§1) Growth inhibition of the SNB-75 human tumor cell line is measured as a screen for anti-cancer activity. Cells are grown in 96 well plates and exposed to the test compound for 48 hours. Compounds are tested at a single concentration, which is 10^-5 M for most compounds. The reported endpoint is percent growth (GI% or GIPRCNT), where numbers from 0 - 100% represent growth inhibition, and numbers from -100% - 0 represent cell death. For example, a value of 40 represents 60% growth inhibition. A value of 0 means no net growth occurred over the course of the experiment. A value of -40 indicates 40% of cells at the beginning of the experiment died by the end of the experiment. A value of -100 means all cells are dead at the end of the experiment.\n(§2) NCI-60 Human Tumor Cell Lines Screen was performed using the standard one-dose NCI protocol, which is described in more detail at https://dtp.cancer.gov/discovery_development/nci-60/default.htm.\n(§3) Compounds with GIPRCNT values below 10 were considered active. Activity score was based on GIPRCNT using the following formula: […]\n(§4) Score is 0 for GIPRCNT values of 100 or above, 50 for GIPRCNT values of 0, and 100 for GIPRCNT values of -100."}
{"smiles": "CC1(C)OB(c2ccc(Cn3cc(F)c(=O)[nH]c3=O)cc2)OC1(C)C", "growth": "103% (inactive)"}
{"smiles": "Cc1[nH]c(-c2nc3ccccc3[nH]2)c(C)c1C(=O)NC(C)C1CCCCC1", "note": "(stereo not given)", "growth": "79.6% (inactive)"}
{"tested_on": "SNB-75 CNS", "test": "NCI-60 one-dose screen, 48 h (100 = growth as untreated, 0 = no growth, -100 = all killed)", "conditions": "10 µM unless noted", "protocol": "as §1, §2, §3, §4"}
{"smiles": "COc1ccc(S(=O)(=O)N2CCOCC2)cc1NC(=O)c1[nH]c(C)c2c1CCCCC2=O", "growth": "101% (inactive) and 7.61% (active)"}
{"smiles": "O=[N+]([O-])c1ccc(N/N=C\\c2cc(Br)ccc2O)nc1", "growth": "38.3% (inactive) and 47.7% (inactive)"}
{"smiles": "CC(C)C(=O)Nc1ccc([N+](=O)[O-])c(C(F)(F)F)c1", "growth": "113% (inactive) and 92% (inactive)"}
{"smiles": "CCN(CC)CCCC(CNc1ccnc2cc(Cl)ccc12)c1ccc(Cl)cc1", "note": "(stereo not given)", "growth": "-76.2% (active) and -39.9% (active)"}
{"smiles": "CC(O)Cn1cnc2c1c(=O)n(C)c(=O)n2C", "note": "(stereo not given)", "growth": "83.5% (inactive)"}
{"smiles": "CC(/C=N/N1C(=O)c2ccccc2C1=O)c1ccccc1", "note": "(stereo not given)", "growth": "83% (inactive)"}
{"smiles": "Nc1ccc2ccc(N)cc2c1", "growth": "91.3% (inactive)"}
{"smiles": "COc1cc2c(Nc3ccc(Cl)c(Cl)c3F)ncnc2cc1OCC1C[C@@H]2CN(C)C[C@@H]2C1", "note": "(stereo not given in full)", "growth": "-96% (active) and -40.9% (active)"}
{"smiles": "CC(=O)c1ccc2c(c1)N(CCCN1CCN(CCO)CC1)c1ccccc1S2", "growth": "67% (inactive) and -12.1% (active)"}
{"smiles": "Cc1cc(O)c(C(C)C)cc1S(=O)(=O)O", "note": "(tested in a mixture with another compound)", "growth": "84.1% (inactive) and 10.4% (inactive) and 80.2% (inactive)"}
{"smiles": "O=c1c2ccccc2nc2n1Cc1nc3ccccc3c(=O)n1C2", "growth": "86.6% (inactive) and 105% (inactive)"}
{"smiles": "COc1cc(C(=O)c2ccc3c(c2)OCO3)cc(OC)c1OC", "growth": "0.967% (active) and -9.36% (active)"}
{"smiles": "O=S(=O)(Nc1ccccc1)C1CCCCC1", "growth": "86.7% (inactive) and 94.7% (inactive)"}
{"smiles": "Nc1ccccc1Nc1ccccc1", "growth": "106% (inactive) and 90.7% (inactive)"}
{"smiles": "CCC(=O)C(CC)c1cccc(OC)c1", "note": "(stereo not given)", "growth": "76.7% (inactive)"}
{"smiles": "Nc1ccccc1SC1CC(=O)N(c2cccc3ccccc23)C1=O", "note": "(stereo not given)", "growth": "76.4% (inactive)"}
{"smiles": "Cc1ccc(NCSc2ccc(Cl)cc2)cc1", "growth": "86% (inactive) and 91.7% (inactive)"}
{"smiles": "O=C1c2ccccc2C(=O)N1/N=C/c1ccc2c(c1)OCO2", "growth": "104% (inactive)"}
{"smiles": "CC1(C)[C@@H](OC(=O)CCC(=O)O)CC[C@]2(C)[C@H]3C(=O)C=C4[C@@H]5C[C@@](C)(C(=O)O)CC[C@]5(C)CC[C@@]4(C)[C@]3(C)CC[C@@H]12", "growth": "-68.7% (active)"}
{"smiles": "Nc1cc(-c2cccc(OC(F)(F)F)c2)nc2ccc(N3CCCC3)cc12", "growth": "29.7% (inactive) and 34.7% (inactive)"}
{"smiles": "CC(C(=O)O)n1cc(C#N)c(=O)[nH]c1=O", "note": "(stereo not given)", "growth": "83.7% (inactive) and 76.9% (inactive)"}
{"smiles": "CN1CCN(C2CCN(C(=O)Nc3cc(Oc4ccc(NC(=O)C5(C(=O)Nc6ccc(F)cc6)CC5)c(F)c4)ccn3)CC2)CC1", "growth": "-77.5% (active) and 77.2% (inactive)"}
{"smiles": "CCN(CC)C(=O)c1cccnc1", "growth": "98.7% (inactive)"}
{"smiles": "O=[N+]([O-])c1ccc(-n2[nH]nnc2=S)cc1", "growth": "89.1% (inactive)"}
{"smiles": "Cc1nnc(NC/C=C/c2ccccc2)s1", "growth": "86.3% (inactive) and 103% (inactive)"}
{"smiles": "Cc1ncsc1CCO", "growth": "111% (inactive) and 91.5% (inactive)"}
{"smiles": "O=C=NC(c1ccccc1)(c1ccccc1)c1ccccc1", "growth": "84.7% (inactive)"}
{"smiles": "CC1=C(/C=C/C(C)=C/C=C/C(C)=C/C(=O)O)C(C)(C)CCC1", "growth": "122% (inactive) and 72.2% (inactive) and 79.7% (inactive)"}
{"smiles": "CC(O)(CC(=O)CC(=O)c1ccccc1)c1ccccc1", "note": "(stereo not given)", "growth": "92.5% (inactive) and 126% (inactive)"}
{"smiles": "NC(=O)C1CC2C=CC1C2", "note": "(stereo not given)", "growth": "87% (inactive) and 93.8% (inactive)"}
{"smiles": "Nc1ccc(N=Nc2ccc(S(=O)(=O)O)cc2)cc1S(=O)(=O)O", "growth": "106% (inactive) and 81.6% (inactive)"}
{"smiles": "CNC(=O)c1ccc(C)c(-n2c(C)cc(OCc3ccc(F)cc3F)c(Br)c2=O)c1", "growth": "63.3% (inactive) and 86.1% (inactive)"}
{"smiles": "COc1cc(C(=O)N/N=C/c2ccc(N(C)C)cc2)cc(OC)c1OC", "growth": "38.4% (inactive)"}
{"smiles": "COc1ccc2c(=O)cc(-c3ccccc3)[nH]c2c1", "growth": "13.8% (inactive) and 9.61% (active)"}
{"smiles": "O[C@H](c1cc(C(F)(F)F)nc2c(C(F)(F)F)cccc12)[C@@H]1CCCCN1", "growth": "29.7% (inactive) and 46.3% (inactive)"}
{"smiles": "Oc1nc(NCCc2ccccc2)sc1/C=C1\\C=Nc2ncccc21", "growth": "-13.3% (active) and -10.9% (active)"}
{"tested_on": "SNB-75 CNS", "test": "NCI-60 one-dose screen, 48 h (100 = growth as untreated, 0 = no growth, -100 = all killed)", "conditions": "50 µM", "protocol": "as §1, §2, §3, §4"}
{"smiles": "CC1(C)OB(c2ccc(Cn3cc(F)c(=O)[nH]c3=O)cc2)OC1(C)C", "growth": "38.3% (inactive)"}
{"tested_on": "SNB-75 CNS", "test": "NCI-60 one-dose screen, 48 h (100 = growth as untreated, 0 = no growth, -100 = all killed)", "conditions": "100 µM", "protocol": "as §1, §2, §3, §4"}
{"smiles": "Cc1[nH]c(-c2nc3ccccc3[nH]2)c(C)c1C(=O)NC(C)C1CCCCC1", "note": "(stereo not given)", "growth": "-98.9% (active)"}
